In test [1] the test system is Wnt5a (protein binding on small-molecule microarray). The experiment in a line: small molecules binding Wnt5a protein – biophysical, small-molecule microarray, 635/667 nm fluorescence, primary screen (AID 1142).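 Note: fluorescence read at 667 nm with signal to noise per printed feature.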 The settings on record: 635 nm fluorescence, higher = more signal.
A short description of test [2]: ATP-based viability of Huh7 replicon cells – cell-based, CellTiter-Glo luminescence, basal, 48 h, cytotoxicity control for HCV replication inhibitor project, primary screen (AID 1143).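 Note: Huh7 hepatoma cells carrying a hepatitis C replication reporter with no stimulus; test concentration not given here.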 The conditions noted are these: higher = more signal, called active from +8 up or from −8 down. (Replicon systems follow genome replication, usually without infectious particles.)
Test [3] is described as follows: Pseudomonas biofilm growth suppression – PAO1 strain, BacTiter-Glo luminescence, LB-PBS, primary screen (AID 1144). The conditions noted are these: P. aeruginosa PAO1 biofilm, 12 h, higher = more signal.
Test [4] can be described thus: basal CRE-LacZ reporter activity in PC12 – cell-based, unstimulated, primary screen (AID 1145). The conditions noted are these: no forskolin, luminescence, 4.5 h, higher = more signal, called active from +8 up or from −8 down.
Test [5] is described as follows: forskolin-driven CRE-LacZ activity in PC12 – cell-based, CRE-LacZ reporter, forskolin-stimulated, primary screen (AID 1146).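 Note: PC12 cells with 6xCRE LacZ reporter stimulated by forskolin 10 µM; beta-galactosidase reporter signal reflecting CREB driven transcription.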 The settings on record: luminescence, 4.5 h, higher = more signal, called active from +8 up or from −8 down.
The target in test [6] is Streptavidin (Streptomyces avidinii) (UniProt P22629). Briefly: compounds binding control protein streptavidin – biophysical, small-molecule microarray, 635/667 nm fluorescence, artefact control for SMM compound annotation, primary screen (AID 1147).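 Note: signal reflects streptavidin binding to arrayed compounds as a control protein.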 The settings on record: higher = more signal.
A short description of test [7]: probe aInhba binding on compound microarray – biochemical, small-molecule microarray, 635/667 nm fluorescence, primary screen (AID 1148).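 Note: score merges 667nm spot fluorescence with signal-to-noise for antibody binding to printed compounds.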 The settings on record: higher = more signal.
The target in test [8] is Torsin-1A (Homo sapiens) (UniProt O14656). The experiment in a line: TOR1A wild-type binding on microarray – cell lysate, small-molecule microarray, lysate, 635/667 nm, primary screen (AID 1149). The conditions noted are these: COS7 hTOR1A-WT lysate, 635 nm fluorescence, higher = more signal.
The target is the same in test [9]. Briefly: torsin A mutant lysate binding on microarrays – cell lysate, small-molecule microarray, COS7 lysate, 635/667 nm fluorescence, primary screen (AID 1150).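 Note: score pools 667 nm emission and signal to noise measuring lysate protein binding.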 The settings on record: COS7 hTOR1A mutant lysate, 635 nm fluorescence, higher = more signal.
Test [10] has as its system Sonic hedgehog protein (Shh). Briefly: Sonic hedgehog microarray binding compounds – biochemical, small-molecule microarray, 635/667 nm fluorescence, primary screen (AID 1151).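 Note: Shh protein binding to compounds spotted on small-molecule microarray slides; score combines spot fluorescence intensity with signal-to-noise across triplicate slides.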 The conditions noted are these: 635 nm fluorescence, higher = more signal.
The nature of test [11]: optical density shifts of acrAB sulA E. coli – strain DRC41, OD650, 48 h, E. coli filamentation inducer project, primary screen (AID 1152).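 Note: E. coli MC1000 strain DRC41 lacking acrAB efflux pump and sulA.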 The conditions noted are these: higher = more signal, called active from +8 up or from −8 down.
Test [12] can be described thus: probe aLefty1 binding on compound microarray – biochemical, small-molecule microarray, 635/667 nm fluorescence, primary screen (AID 1153).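 Note: score merges spot fluorescence with signal-to-noise ratio from the scanned slide images.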 The conditions noted are these: higher = more signal.
The nature of test [13]: plasmodial surface anion channel blockers, osmotic lysis – cell-based, P. falciparum Indochina, OD700, 1 h, primary screen (AID 1154). The settings on record: P. falciparum Indochina infected RBC osmotic lysis, higher = more signal, called active from +8 up or from −8 down.
Test [14] in a line: plasmodial surface anion channel blockers, osmotic lysis – cell-based, P. falciparum Indochina, OD700, 2 h, primary screen (AID 1155).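 Note: lysis reports solute entry through the parasite surface anion channel PSAC.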 The settings on record: P. falciparum Indochina infected erythrocytes, higher = more signal, called active from +8 up or from −8 down.
A short description of test [15]: changes in parasitized red cell lysis, either direction – P. falciparum Indochina, OD700, 3 h, PSAC antagonist project, primary screen (AID 1156). The settings on record: P. falciparum-infected erythrocytes, osmotic lysis, higher = more signal, called active from +8 up or from −8 down.
Test [16] is described as follows: plasmodial surface anion channel blockers, osmotic lysis – cell-based, P. falciparum Indochina, OD700, 18 h, primary screen (AID 1157). The conditions noted are these: P. falciparum Indochina infected erythrocytes, osmotic lysis OD700, 18 h; higher = more signal, called active from +8 up or from −8 down.
A short description of test [17]: S6 kinase pathway phospho-S6 level changes – cell-based, A549, cytoblot, luminescence, serum-stimulated, primary screen (AID 1158).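 Note: serum-stimulated A549 lung adenocarcinoma cells; signal is phosphorylated S6 detected by cytoblot immunostaining with HRP secondary.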 The settings on record: 5 h, higher = more signal.
The target of test [18] is NADPH oxidase 2 (Homo sapiens) (UniProt P04839). The experiment in a line: compounds shifting NOX2 Amplex Red fluorescence – cell-based, HEK293-NOX2, PMA-stimulated, NOX inhibitor project, primary screen (AID 1159). Note: test concentration not given here. The conditions noted are these: 45 min, higher = more signal, called active from +8 up or from −8 down.
Test [19] has as its target NADPH oxidase 4 (Homo sapiens) (UniProt Q9NPH5). Briefly: compounds shifting NOX4 Amplex Red fluorescence – cell-based, HEK293-NOX4, tetracycline-induced, NOX inhibitor project, primary screen (AID 1160). The settings on record: HEK293-NOX4, Amplex Red H2O2 fluorescence, 45 min; higher = more signal, called active from +8 up or from −8 down.
Test [20] deals with NADPH oxidase 5 (Homo sapiens) (UniProt Q96PH1). The experiment in a line: compounds shifting NOX5 Amplex Red fluorescence – cell-based, HEK293-NOX5, NOX inhibitor project, primary screen (AID 1161). The conditions noted are these: HEK293-NOX5, ionomycin, 45 min, higher = more signal.

Activity calls are given as the source filed them. Unless noted, the rule behind the calls is not given here.

NADPH oxidase 2 (Homo sapiens), sequence (P04839 whole entry, looked up): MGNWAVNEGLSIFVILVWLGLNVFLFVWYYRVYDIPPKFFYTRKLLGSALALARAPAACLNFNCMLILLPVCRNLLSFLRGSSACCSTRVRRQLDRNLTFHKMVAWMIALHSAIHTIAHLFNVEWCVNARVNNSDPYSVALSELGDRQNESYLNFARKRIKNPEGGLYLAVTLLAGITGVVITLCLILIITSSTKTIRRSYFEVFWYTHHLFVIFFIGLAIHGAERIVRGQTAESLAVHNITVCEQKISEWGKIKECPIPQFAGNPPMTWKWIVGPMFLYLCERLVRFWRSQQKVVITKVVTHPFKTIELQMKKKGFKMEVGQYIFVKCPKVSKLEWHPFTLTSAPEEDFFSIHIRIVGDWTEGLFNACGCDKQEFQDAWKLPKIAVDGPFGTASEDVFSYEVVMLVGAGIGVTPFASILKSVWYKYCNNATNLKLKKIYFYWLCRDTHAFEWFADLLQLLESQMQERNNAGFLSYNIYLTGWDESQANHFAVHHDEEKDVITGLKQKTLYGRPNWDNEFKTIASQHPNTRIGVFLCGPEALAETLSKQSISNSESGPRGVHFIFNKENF
NADPH oxidase 5 (Homo sapiens), sequence (Q96PH1 whole entry, looked up): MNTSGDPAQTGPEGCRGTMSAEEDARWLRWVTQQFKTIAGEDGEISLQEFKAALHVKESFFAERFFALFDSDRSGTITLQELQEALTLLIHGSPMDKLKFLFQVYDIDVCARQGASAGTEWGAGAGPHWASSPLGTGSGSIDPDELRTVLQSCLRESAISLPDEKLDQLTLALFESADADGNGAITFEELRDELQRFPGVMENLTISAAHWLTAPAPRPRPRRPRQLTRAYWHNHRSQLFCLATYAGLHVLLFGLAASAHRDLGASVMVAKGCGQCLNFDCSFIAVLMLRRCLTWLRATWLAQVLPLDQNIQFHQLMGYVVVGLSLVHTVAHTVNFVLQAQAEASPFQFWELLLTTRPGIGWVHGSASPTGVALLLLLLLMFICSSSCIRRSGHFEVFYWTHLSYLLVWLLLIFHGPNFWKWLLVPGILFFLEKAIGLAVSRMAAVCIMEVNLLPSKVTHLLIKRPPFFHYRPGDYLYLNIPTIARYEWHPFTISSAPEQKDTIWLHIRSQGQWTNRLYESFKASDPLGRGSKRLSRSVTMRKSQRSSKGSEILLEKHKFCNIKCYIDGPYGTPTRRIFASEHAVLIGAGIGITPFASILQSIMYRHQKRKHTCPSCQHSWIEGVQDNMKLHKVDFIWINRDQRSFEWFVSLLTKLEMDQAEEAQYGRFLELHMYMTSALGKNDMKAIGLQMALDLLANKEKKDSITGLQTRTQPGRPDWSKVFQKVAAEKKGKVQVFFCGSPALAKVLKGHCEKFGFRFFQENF
Torsin-1A (Homo sapiens), sequence (O14656 whole entry, looked up): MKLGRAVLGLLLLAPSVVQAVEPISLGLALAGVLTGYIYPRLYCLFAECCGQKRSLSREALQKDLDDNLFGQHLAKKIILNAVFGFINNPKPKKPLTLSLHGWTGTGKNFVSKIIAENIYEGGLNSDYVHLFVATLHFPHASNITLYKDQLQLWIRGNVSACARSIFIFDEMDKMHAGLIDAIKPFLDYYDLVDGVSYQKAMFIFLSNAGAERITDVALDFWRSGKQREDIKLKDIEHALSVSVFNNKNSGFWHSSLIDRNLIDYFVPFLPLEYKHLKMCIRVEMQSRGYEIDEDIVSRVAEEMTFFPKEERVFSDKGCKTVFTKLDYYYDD
Streptavidin (Streptomyces avidinii), sequence (P22629 whole entry, looked up): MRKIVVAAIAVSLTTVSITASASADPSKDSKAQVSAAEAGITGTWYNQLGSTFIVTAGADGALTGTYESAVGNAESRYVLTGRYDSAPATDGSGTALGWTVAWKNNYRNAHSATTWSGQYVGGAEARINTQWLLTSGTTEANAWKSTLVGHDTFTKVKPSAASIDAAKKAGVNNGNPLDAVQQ
NADPH oxidase 4 (Homo sapiens), sequence (Q9NPH5 whole entry, looked up): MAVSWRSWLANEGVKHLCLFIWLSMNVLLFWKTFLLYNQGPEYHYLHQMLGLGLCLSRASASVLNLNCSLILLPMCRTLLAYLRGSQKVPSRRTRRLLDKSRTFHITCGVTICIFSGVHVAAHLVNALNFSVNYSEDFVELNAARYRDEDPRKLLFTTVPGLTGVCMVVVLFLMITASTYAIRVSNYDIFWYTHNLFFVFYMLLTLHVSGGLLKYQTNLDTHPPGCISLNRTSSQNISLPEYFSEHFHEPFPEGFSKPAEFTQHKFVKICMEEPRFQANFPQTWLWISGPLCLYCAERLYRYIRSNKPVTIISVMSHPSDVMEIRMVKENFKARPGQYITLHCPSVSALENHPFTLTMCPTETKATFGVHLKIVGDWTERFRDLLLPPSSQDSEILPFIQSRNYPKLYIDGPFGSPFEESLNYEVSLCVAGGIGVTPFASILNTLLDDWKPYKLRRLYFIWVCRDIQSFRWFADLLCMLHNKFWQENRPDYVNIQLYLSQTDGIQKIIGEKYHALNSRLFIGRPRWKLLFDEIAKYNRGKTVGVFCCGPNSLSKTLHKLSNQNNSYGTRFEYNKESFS

Turning to `COCCCNC(=O)[C@@]1(Cc2ccccc2I)c2ccccc2C(=O)N(Cc2ccccc2C(F)(F)F)[C@H]1c1ccc(CO)cc1`, the composite z-score is -0.347 in test [1]; -0.253 in test [6]; -0.016 in test [7]; 0.0167 in the test with Torsin-1A (Homo sapiens) [8]; -0.0514 in the test with Torsin-1A (Homo sapiens) [9]; -0.414 in test [10]. The composite z-score in test [12] is -0.142. Further, the z-score was -2.13 (inactive) in [2]; -0.528 (inactive) in test [3]; -0.619 (inactive) in test [4]; 1.15 (inactive) in [5]; -0.506 (inactive) in test [11]; 3.42 (inactive) in test [13]. Further, the z-score is 1.31 (inactive) in test [14]; 2.09 (inactive) in test [15]; 0.866 (inactive) in test [16]; -0.55 in test [17]; 0.227 (inactive) in test [18]; -1.01 (inactive) in [19]. Besides, the z-score in test [20] was -1.42.
Take `COCCOC(=O)N1C(=O)[C@@]2(c3cc(C#CCNC(N)=O)ccc31)[C@H](C(=O)N1CCN(c3ncccn3)CC1)[C@H]1C(=O)O[C@H](c3ccccc3)[C@H](c3ccccc3)N1[C@@H]2c1ccc(O)cc1`: the composite z-score in [1] is -0.546; in test [6], -1.21; in test [7], -0.4; in the test with Torsin-1A (Homo sapiens) [8], -0.827; with Torsin-1A (Homo sapiens) [9] it was -0.859; in test [10] it was -0.448. The molecule also returned a composite z-score in test [12] of -0.514. In addition, the z-score is -0.375 (inactive) in test [2]; -1.09 (inactive) in test [3]; 0.484 (inactive) in test [4]; -0.26 (inactive) in test [5]; 0.03 (inactive) in [11]; 1.35 (inactive) in [13]. For the same molecule, the z-score is -0.136 (inactive) in [14]; 0.889 (inactive) in test [15]; 0.539 (inactive) in test [16]; -0.285 in test [17]; 0.806 (inactive) in [18]; 0.432 (inactive) in test [19]. Moreover, the z-score in test [20] stood at 0.31.
On to `C=CCOC(=O)[C@@H]1[C@H]2C(=O)O[C@H](c3ccccc3)[C@H](c3ccccc3)N2[C@H](c2ccc(OCCOC(=O)[C@@H]3C[C@@H]4C(=O)N[C@@H](CC(C)C)C(=O)N4[C@@H]3c3ccc(O)cc3)cc2)[C@@]12C(=O)Nc1ccc(I)cc12`, for which the composite z-score in [1] was determined as 0.601; in test [6], 0.834; in [7] it was 1.27; with Torsin-1A (Homo sapiens) [8], 0.271; in the test with Torsin-1A (Homo sapiens) [9], 0.506; in test [10], 2.2. This molecule also yielded a composite z-score in test [12] of 1.58. The z-score was -0.259 (inactive) in [2]; -0.282 (inactive) in [3]; -0.655 (inactive) in test [4]; -1.23 (inactive) in test [5]; 0.928 (inactive) in test [11]; 1.5 (inactive) in test [13]. Moreover, the z-score in [14] was 0.9 (inactive); in test [15] it was 4.25 (inactive); in test [16] it was 0.718 (inactive); in test [17], 0.0764; in [18], 0.485 (inactive); in test [19], 0.64 (inactive). In addition, the z-score in [20] stood at 0.839.
With `COCCOC(=O)N1C(=O)[C@@]2(c3cc(C#CCC(C(=O)OC)C(=O)OC)ccc31)[C@H](C(=O)N1CCc3cc(OC)c(OC)cc3C1)[C@H]1C(=O)O[C@H](c3ccccc3)[C@H](c3ccccc3)N1[C@@H]2c1ccccc1OCCO`, the composite z-score in test [1] is 0.725; in test [6], 0.593; in [7], -0.025; with Torsin-1A (Homo sapiens) [8] it was 0.897; with Torsin-1A (Homo sapiens) [9] it was 0.949; in [10], 1.73. The molecule further gave a composite z-score in test [12] of -0.314. Moreover, the z-score in [2] was -3.46 (inactive); in [3], -0.893 (inactive); in test [4], -1.14 (inactive); in [5], 0.149 (inactive); in test [11], 1.25 (inactive); in [13], 2.96 (inactive). In addition, the z-score in test [14] is 1.42 (inactive); in [15], 0.358 (inactive); in [16], 0.265 (inactive); in test [17], -0.0797; in test [18], 1.48 (inactive); in test [19] it was 1.57 (inactive). In addition, the z-score in test [20] came to 0.966.
